Common to all, as to experiment: DAPPL (digital affinity profiling via proximity ligation, sequencing); 10 mM Tris-HCl pH 7.5, 50 mM NaCl, 1 mM DTT, 4% glycerol, room temperature, 30 min; GST-TFs on glutathione beads, 16-mer random dsDNA library, 0.1% formaldehyde crosslink after washing; high values mean tight binding
Common to all, as to conditions: protein: recombinant; tags: N-terminal GST; dsDNA, one strand shown

One assay addresses ELF1 (Homo sapiens, UniProt P32519 1-619). The gist of the method:
(§1)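 GST fusions of human transcription factors were expressed in yeast and captured with glutathione beads. Once given DNA barcodes and pooled alongside a tag-only sample, they were incubated for 30 min at room temperature with 200 nmole of a random double-stranded 16-mer DNA library in Tris/NaCl/DTT/glycerol buffer, then washed, crosslinked (0.1% formaldehyde), proximity-ligated, PCR-amplified and sequenced on an Illumina NextSeq500. The binding signal of each hexamer is its read frequency for a factor divided by its frequency for the tag-only sample.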

Another assay deals with SPI1 (Homo sapiens, UniProt P17947 1-270). The gist of the method:
as §1

In another assay the target is T1, FEV (Homo sapiens, UniProt Q99581 1-238).
T1 sequence: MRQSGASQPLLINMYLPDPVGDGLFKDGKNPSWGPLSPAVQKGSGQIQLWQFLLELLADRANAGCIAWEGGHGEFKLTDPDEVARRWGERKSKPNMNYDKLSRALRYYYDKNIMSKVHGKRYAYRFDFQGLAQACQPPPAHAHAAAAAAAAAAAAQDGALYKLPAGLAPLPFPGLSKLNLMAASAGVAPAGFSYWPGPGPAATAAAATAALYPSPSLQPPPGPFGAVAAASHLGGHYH
The gist of the method: as §1

A further assay addresses ETV5 (Homo sapiens, UniProt P41161 1-510). The gist of the method: as §1
The next assay deals with ELF4 (Homo sapiens, UniProt Q99607 1-663). The gist of the method: as §1
Chain of ELF4 (Q99607 whole entry): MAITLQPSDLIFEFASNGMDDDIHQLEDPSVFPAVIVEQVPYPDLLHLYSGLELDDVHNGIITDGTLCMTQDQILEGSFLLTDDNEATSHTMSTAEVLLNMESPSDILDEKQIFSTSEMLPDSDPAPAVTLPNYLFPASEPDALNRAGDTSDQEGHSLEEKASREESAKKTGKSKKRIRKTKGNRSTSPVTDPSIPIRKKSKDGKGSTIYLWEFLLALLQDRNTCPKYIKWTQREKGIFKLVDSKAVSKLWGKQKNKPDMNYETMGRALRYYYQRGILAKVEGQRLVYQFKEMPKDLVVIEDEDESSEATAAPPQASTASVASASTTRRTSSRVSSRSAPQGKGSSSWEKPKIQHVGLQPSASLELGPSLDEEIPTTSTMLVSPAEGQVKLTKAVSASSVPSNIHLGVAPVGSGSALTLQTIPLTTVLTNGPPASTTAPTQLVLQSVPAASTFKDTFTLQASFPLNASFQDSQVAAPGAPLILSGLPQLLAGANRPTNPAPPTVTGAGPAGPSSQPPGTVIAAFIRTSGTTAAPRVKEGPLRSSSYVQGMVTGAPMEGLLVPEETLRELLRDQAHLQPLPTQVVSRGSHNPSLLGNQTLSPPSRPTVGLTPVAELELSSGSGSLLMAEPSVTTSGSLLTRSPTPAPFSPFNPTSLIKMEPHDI
In the next assay the target is T2, ELK4 (Homo sapiens, UniProt P28324-2 1-405).
T2 sequence: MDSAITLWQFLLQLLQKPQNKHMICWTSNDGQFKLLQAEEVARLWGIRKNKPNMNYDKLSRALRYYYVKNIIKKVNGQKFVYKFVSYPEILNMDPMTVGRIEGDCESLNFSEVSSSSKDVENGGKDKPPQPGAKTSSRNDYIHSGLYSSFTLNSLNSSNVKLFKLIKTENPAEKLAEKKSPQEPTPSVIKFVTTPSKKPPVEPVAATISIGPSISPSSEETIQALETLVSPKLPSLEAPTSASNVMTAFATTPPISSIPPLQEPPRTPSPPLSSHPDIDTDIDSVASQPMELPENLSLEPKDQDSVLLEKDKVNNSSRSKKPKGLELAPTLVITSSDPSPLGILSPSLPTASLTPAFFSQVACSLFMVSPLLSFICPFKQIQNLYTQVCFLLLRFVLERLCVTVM
Put shortly:
as §1

A further assay deals with T3, ETV3L (Homo sapiens, UniProt Q6ZN32 1-361).
T3 sequence: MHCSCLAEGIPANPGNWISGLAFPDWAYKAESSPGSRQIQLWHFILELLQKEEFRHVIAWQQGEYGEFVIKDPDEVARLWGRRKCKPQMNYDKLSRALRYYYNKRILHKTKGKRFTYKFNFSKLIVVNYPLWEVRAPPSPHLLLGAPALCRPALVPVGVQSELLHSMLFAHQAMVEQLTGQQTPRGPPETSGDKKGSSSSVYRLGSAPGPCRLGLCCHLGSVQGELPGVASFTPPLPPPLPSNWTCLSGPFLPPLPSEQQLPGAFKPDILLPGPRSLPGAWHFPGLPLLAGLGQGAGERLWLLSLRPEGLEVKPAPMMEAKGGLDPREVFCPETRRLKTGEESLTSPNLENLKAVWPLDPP
Put shortly: as §1

For another assay, the target named is T4, ETS2 (Homo sapiens, UniProt P15036 1-469).
T4 sequence: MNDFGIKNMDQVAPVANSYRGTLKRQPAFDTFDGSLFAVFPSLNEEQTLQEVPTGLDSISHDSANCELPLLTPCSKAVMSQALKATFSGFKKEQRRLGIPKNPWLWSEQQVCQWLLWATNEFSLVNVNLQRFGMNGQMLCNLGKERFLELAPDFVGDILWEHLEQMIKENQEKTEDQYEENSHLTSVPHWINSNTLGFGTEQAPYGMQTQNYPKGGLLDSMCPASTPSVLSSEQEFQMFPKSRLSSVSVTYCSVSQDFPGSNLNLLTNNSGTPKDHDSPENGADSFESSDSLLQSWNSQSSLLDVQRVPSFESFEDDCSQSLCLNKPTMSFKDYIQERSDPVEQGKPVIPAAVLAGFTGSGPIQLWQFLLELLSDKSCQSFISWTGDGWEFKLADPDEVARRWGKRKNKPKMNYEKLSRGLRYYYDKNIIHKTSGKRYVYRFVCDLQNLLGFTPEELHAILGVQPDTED
The gist of the method:
as §1

Another assay deals with ETV6 (Homo sapiens, UniProt P41212 1-452). Put shortly: as §1
Chain of ETV6 (P41212 whole entry): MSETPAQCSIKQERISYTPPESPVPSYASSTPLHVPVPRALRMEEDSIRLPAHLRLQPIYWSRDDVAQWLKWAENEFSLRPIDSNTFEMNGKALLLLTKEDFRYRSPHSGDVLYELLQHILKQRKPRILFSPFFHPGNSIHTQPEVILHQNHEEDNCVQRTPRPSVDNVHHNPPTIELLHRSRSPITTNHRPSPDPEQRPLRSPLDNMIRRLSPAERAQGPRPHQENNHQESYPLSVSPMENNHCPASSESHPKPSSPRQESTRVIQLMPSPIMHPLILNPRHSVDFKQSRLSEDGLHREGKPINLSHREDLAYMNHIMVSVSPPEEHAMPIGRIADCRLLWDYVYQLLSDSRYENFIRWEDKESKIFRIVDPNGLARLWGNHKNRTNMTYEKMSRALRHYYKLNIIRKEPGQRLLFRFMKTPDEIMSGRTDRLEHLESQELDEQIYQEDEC
The target of the next assay is T5, ELK1 (Homo sapiens, UniProt P19419 1-428).
T5 sequence: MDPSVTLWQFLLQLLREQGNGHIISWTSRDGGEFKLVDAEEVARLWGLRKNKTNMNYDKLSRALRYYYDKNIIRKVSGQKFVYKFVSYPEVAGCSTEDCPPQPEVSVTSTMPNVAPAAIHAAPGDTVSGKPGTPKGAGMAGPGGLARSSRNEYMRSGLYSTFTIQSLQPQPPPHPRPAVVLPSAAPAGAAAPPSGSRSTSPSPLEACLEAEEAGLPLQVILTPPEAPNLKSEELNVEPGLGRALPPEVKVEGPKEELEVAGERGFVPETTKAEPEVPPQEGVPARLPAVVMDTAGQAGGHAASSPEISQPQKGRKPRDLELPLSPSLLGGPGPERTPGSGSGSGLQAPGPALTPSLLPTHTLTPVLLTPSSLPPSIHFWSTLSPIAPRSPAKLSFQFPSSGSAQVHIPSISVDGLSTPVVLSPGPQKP
The gist of the method: as §1

The target of a further assay is T6, EHF (Homo sapiens, UniProt Q9NZC4 1-300).
T6 sequence: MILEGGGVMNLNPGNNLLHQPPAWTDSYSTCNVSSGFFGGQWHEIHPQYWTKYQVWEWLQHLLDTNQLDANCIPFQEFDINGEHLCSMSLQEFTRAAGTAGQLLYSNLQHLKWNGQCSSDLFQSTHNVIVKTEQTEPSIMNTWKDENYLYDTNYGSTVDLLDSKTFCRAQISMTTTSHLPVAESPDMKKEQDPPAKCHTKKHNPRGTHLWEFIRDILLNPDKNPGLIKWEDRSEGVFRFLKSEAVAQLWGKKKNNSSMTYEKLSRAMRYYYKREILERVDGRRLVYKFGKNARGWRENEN
The gist of the method:
as §1

The next assay deals with T7, ETV2 (Homo sapiens, UniProt O00321 1-342).
T7 sequence: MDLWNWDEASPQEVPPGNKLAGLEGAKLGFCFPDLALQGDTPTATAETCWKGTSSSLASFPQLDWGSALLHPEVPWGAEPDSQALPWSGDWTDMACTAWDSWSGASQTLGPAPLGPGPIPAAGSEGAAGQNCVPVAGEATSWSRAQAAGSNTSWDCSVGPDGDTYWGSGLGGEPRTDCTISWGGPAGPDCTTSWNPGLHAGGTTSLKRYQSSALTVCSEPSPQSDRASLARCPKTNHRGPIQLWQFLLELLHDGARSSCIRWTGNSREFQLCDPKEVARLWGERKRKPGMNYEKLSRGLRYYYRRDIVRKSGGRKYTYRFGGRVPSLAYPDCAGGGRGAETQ
Put shortly: as §1

A further assay has as its target T8, ERF (Homo sapiens, UniProt P50548 1-548).
T8 sequence: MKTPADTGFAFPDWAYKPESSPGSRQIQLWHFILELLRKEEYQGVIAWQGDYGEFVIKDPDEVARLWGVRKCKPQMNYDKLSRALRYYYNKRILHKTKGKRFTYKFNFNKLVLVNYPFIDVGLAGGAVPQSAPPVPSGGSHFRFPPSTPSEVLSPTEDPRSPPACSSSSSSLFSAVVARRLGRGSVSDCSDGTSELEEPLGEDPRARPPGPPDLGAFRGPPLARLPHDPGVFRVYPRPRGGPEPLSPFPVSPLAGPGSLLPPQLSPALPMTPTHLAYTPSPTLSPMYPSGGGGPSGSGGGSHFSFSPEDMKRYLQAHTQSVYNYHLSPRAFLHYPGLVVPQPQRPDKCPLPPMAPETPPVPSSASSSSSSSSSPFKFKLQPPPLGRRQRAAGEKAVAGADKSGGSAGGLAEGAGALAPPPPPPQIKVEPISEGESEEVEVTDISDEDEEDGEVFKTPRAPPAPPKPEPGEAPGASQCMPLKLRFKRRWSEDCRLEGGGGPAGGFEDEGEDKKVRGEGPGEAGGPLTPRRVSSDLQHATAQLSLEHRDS
Put shortly:
as §1

Another assay deals with T9, ETV7 (Homo sapiens, UniProt Q9Y603 1-341).
T9 sequence: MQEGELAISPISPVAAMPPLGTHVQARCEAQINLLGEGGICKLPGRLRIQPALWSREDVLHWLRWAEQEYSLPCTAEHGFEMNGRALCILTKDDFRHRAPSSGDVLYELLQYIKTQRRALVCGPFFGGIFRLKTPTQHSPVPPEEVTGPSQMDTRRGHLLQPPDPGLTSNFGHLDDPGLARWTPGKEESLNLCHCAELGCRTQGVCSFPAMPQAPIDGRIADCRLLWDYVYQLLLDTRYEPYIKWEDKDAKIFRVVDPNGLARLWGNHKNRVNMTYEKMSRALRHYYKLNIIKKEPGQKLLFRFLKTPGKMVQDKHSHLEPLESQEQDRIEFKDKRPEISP
Put shortly: as §1

The next assay addresses T10, ETV3 (Homo sapiens, UniProt P41162-2 1-143).
T10 sequence: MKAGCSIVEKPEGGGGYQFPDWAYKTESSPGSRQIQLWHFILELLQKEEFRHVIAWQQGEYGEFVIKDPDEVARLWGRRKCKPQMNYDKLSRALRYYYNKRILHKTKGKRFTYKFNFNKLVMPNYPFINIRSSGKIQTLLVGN
Put shortly:
as §1

Chain of ELF1 (P32519 whole entry, the tested form may be a part): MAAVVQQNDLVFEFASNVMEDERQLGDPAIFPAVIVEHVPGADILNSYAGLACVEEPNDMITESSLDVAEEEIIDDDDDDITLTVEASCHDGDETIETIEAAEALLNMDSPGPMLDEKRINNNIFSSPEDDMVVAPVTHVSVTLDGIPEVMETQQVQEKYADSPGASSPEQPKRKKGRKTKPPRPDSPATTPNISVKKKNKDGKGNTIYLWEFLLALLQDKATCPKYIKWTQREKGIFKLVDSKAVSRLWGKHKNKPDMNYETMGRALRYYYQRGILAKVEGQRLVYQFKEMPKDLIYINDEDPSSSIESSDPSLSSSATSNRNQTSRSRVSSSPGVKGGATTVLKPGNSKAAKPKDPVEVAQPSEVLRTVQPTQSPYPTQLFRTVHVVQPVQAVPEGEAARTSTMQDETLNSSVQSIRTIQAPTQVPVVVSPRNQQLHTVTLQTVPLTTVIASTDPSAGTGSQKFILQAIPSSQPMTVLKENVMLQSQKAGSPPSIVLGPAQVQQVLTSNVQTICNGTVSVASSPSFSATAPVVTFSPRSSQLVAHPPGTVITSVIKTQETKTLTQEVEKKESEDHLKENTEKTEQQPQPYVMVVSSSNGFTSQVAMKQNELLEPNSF
Chain of ETV5 (P41161 whole entry): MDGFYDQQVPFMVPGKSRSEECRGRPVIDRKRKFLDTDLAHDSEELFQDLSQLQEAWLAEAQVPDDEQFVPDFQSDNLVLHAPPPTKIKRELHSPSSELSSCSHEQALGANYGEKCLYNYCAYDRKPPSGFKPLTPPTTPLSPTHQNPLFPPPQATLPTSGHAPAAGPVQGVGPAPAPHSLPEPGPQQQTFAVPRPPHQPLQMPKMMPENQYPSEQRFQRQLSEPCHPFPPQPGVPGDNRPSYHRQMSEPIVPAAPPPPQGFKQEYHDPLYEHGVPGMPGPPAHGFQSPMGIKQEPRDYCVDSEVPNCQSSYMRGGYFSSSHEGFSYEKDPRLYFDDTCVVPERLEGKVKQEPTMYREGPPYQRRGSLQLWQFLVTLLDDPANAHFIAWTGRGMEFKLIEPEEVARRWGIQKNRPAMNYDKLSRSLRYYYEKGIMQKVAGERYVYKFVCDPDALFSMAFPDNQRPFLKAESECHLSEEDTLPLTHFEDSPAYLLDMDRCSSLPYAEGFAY

In the case of TGGGCA, the binding signal in the assay with ELF1 was 1.06 fold enrichment (6-mer frequency, TF over GST control); in the assay with SPI1, 1.08 fold enrichment (6-mer frequency, TF over GST control); with FEV it was 1.01 fold enrichment (6-mer frequency, TF over GST control); in the assay with ETV5 it was 1.04 fold enrichment (6-mer frequency, TF over GST control); with ELF4, 1.04 fold enrichment (6-mer frequency, TF over GST control); in the assay with ELK4, 1.06 fold enrichment (6-mer frequency, TF over GST control). In addition, the binding signal with ETV3L was 1.04 fold enrichment (6-mer frequency, TF over GST control); with ETS2, 1.04 fold enrichment (6-mer frequency, TF over GST control); with ETV6, 1.02 fold enrichment (6-mer frequency, TF over GST control).
As for GCTAAC, the binding signal with ELK1 was 1.1 fold enrichment (6-mer frequency, TF over GST control); with ELF1, 1.04 fold enrichment (6-mer frequency, TF over GST control); in the assay with EHF, 1.03 fold enrichment (6-mer frequency, TF over GST control); with SPI1, 1.1 fold enrichment (6-mer frequency, TF over GST control); with FEV it was 1.03 fold enrichment (6-mer frequency, TF over GST control); in the assay with ETV5, 1.06 fold enrichment (6-mer frequency, TF over GST control). Also, the binding signal in the assay with ELK4 was 1.05 fold enrichment (6-mer frequency, TF over GST control); in the assay with ETV2, 1.07 fold enrichment (6-mer frequency, TF over GST control); with ERF it was 1.03 fold enrichment (6-mer frequency, TF over GST control); in the assay with ETV7, 1.09 fold enrichment (6-mer frequency, TF over GST control); with ETV3 it was 1 fold enrichment (6-mer frequency, TF over GST control).
